Hits are enriched below; roughly 5.4% of the tested compounds scored in any of these assays.
ALR H2O2 inh – inhibitors of human ALR sulfhydryl oxidase, primary screen, biochemical, H2O2 detection, HRP-luminol luminescence, single point; FAD-linked sulfhydryl oxidase ALR (Homo sapiens), P55789; actives 3.8% (n = 290,000); purified ALR, DTT oxidation; inhibition, % (concentration not given with the values);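 active means mean replicate inhibition above about 79%, with every replicate also reaching it, limit read from the data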
A3G deaminase – APOBEC3G DNA deaminase inhibitors, primary screen, biochemical, fluorescence, single-stranded DNA substrate, uHTS; inhibition, % at 20 µM; recombinant A3G, ssDNA deamination FAM/TAMRA fluorescence; AID 493012, 2011; actives 0.28% (n = 330,000);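 active means inhibition of at least 40% at 20 µM, with no more than 30% in the related APOBEC3A deaminase screen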;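 further: plate controls were DMSO wells with A3G for no effect and wells lacking A3G enzyme for full effect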
Target sequence (Q9HC16 whole entry, looked up): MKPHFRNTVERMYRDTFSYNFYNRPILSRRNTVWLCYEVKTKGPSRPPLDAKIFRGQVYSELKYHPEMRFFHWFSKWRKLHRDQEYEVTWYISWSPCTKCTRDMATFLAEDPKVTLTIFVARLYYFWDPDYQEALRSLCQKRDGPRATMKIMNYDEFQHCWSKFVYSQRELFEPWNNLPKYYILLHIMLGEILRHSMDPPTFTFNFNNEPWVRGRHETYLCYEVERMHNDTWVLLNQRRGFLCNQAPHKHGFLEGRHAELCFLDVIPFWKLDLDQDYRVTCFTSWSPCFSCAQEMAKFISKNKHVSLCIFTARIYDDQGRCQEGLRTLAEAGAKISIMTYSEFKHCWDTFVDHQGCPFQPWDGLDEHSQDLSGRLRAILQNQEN
A3A deaminase – APOBEC3A ssDNA deaminase inhibitors, primary screen, selectivity assay for APOBEC3G inhibitor project, biochemical, FAM/TAMRA oligo cleavage fluorescence | recombinant A3A, FAM/TAMRA ssDNA deamination fluorescence | inhibition, % at 20 µM | actives 0.41% (n = 330,000) | AID 493011, 2011;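 active means at least 40% inhibition at 20 µM here, with at most 30% in a related deaminase screen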;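 further: plate controls were A3A with DMSO for no effect and wells lacking A3A enzyme for full effect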
aDG glyco up – activators of alpha-DG glycosylation, primary screen, uHTS, Pro5-aDG cells, AlphaScreen; alpha-DG glycosylation AlphaScreen (IIH6); 0% Pro5, 100% B10-LARGE cell signal; actives 0.22% (n = 360,000); activation, % at 10 µM; AID 624168, 2012;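 active means activation of at least 8% versus controls, or a plate z-score of at least 8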;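 further: Pro5 are CHO cells carrying HIG-tagged alpha-DG that lacks glycosylation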
PHOSPHO1 inh – PubChem AID 1565 | Phosphoethanolamine/phosphocholine phosphatase (Homo sapiens), Q8TCT1 | recombinant PHOSPHO1, absorbance phosphatase assay | inhibition, % at 13.3 µM | actives 1.1% (n = 290,000); in the data active means inhibition above about 60%
Target sequence (Q8TCT1 whole entry, looked up): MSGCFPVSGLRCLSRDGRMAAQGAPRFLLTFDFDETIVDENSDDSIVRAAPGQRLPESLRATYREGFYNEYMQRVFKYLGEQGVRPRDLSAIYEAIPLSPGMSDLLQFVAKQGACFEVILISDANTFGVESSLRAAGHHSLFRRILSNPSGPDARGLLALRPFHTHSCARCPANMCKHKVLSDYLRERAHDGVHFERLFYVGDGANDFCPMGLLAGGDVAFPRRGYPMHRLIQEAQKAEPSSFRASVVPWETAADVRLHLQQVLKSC
rCAG RNA binder – binders of r(CAG) RNA repeats, primary screen, biochemical, fluorescence; actives 1.3% (n = 370,000); AID 651821, 2012; inhibition, % at 3 µM; r(CAG) RNA repeat, TO-PRO-1 dye displacement fluorescence;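 active means inhibition above the plate cutoff, the mean of all test compounds on that plate plus 3 SD, cut at about 35% in these data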;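 further: 0% = DMSO alone and 100% = 100 µM mitoxantrone as full dye displacement; higher means more dye released from RNA so lower well fluorescence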
An asterisk follows results filed as active; nt = not tested or not shown.

SMILES	ALR H2O2 inh	A3G deaminase	A3A deaminase	aDG glyco up	PHOSPHO1 inh	rCAG RNA binder
Oc1ccc(/C=C/c2cc(O)cc(O)c2)cc1	79.2*	-5.5	0.6	0.0	18.2	3.3
C=CCN1C(=O)[C@@H](CC(=O)N2CCN(C(=O)C3CC3)CC2)[C@]2(C(=O)OC)CCCCC=C12	nt	nt	nt	nt	nt	7.0
Cc1ccc(S(=O)(=O)N2[C@@H](c3ccc(F)cc3)C(C(=O)O)=CC[C@H]2c2cccc(C)c2)cc1	nt	-8.6	1.4	0.0	nt	8.8
CC(COc1cccc(F)c1)CN1CCC(C(O)(c2ccccc2)c2ccccc2)CC1 (centres undefined)	nt	nt	nt	nt	nt	1.2
O=C1C[C@@H](c2ccc(O)cc2)Oc2cc(O)cc(O)c21	99.6*	9.4	-3.4	0.3	3.7	4.8
COCC(C)NC(=O)c1cc(-c2ccc(O)cc2)on1 (centres undefined)	99.2*	5.0	-0.9	-0.2	2.1	1.2
O=C(N/N=C/c1ccc(O)cc1)c1cc[n+](Cc2ccccc2)cc1	98.7*	-9.5	-5.7	-0.2	-11.4	3.5
CCCN1CCN(C(=O)CS(=O)(=O)Cc2nc(-c3cccc(OC)c3)oc2C)CC1	18.7	8.2	-4.2	0.0	11.9	-12.3
c1cc2c(cc1-c1csc(NNC3=NCCCCC3)n1)OCCO2	98.5*	-3.2	-1.5	nt	55.9	4.3
CCOc1cc(C(C(=O)NCC2CCCO2)N(C(=O)Cn2nnc3ccccc32)c2ccc(NC(C)=O)cc2)ccc1O (centres undefined)	10.9	-4.5	-3.9	-0.1	18.7	-0.6
Cc1cccc(C)c1OCc1nnc(NC(=O)CSc2ccc(Cl)cc2)s1	nt	-5.1	-2.3	-0.2	-18.0	5.6
O=C(O)c1cc(N/N=C/c2ccc3c(c2)OCO3)ccc1Cl	37.4	-5.0	-5.9	-0.3	10.8	11.6
O=C1C(Nc2ccccc2)=C/C(=N/S(=O)(=O)c2cccs2)c2ccccc21	-7.2	nt	nt	-0.4	0.2	nt
CCN1C(=O)/C(=C2/C=CC=CN2C)SC1=S	98.7*	-0.4	0.0	-0.1	-41.5	0.8
COCCCNC(=O)CCc1nnc(Cc2ccc(-c3ccccc3)cc2)o1	nt	5.0	1.5	0.6	41.2	-4.0
CC1=NN(c2nc(-c3ccccc3)cs2)C(=O)C1	-0.9	-2.0	-2.1	0.1	-13.6	68.2*
c1ccc(CCc2nn3c(-c4ccncc4)nnc3s2)cc1	-0.7	17.2	6.6	0.1	-21.3	1.9
O=C(c1ccc2snnc2c1)N1CCOCC1	-1.1	-6.5	-7.1	0.1	-24.6	0.6
O=C(OCCCN1CCOCC1)c1ccc(O)c(O)c1	98.7*	-4.3	-2.9	0.6	-0.8	-3.1
COC(=O)CC1SC(=O)NC1=Nc1ccc(OC)cc1 (centres undefined)	-7.0	-1.0	-5.9	0.0	3.2	3.7
CCc1[nH]nc(C(=O)N2CCCC(Nc3cccc(F)c3)C2)c1C (centres undefined)	98.9*	-5.3	-4.7	0.1	27.0	-6.7
CCCCCCCSc1nnc(-c2ccccc2N)c(=O)[nH]1	-4.6	-1.3	-0.5	0.0	-14.1	5.1
CC(C)c1ccc(/C=C/C(=O)NC(=S)NN2CCOCC2)cc1	80.4*	-9.1	-3.5	0.1	21.8	-0.1
CCOC(=O)C1=C(CSc2nc(C)ccc2C#N)OC(N)=C(C#N)C1c1cccc(OC)c1OC (centres undefined)	-11.6	8.1	-5.6	-0.3	76.1*	0.6
O=S1(=O)c2c(cccc2N2CC[C@@H](O)C2)OCCCN1C1CC1	nt	nt	nt	nt	nt	2.3
SMILES	ALR H2O2 inh	A3G deaminase	A3A deaminase	aDG glyco up	PHOSPHO1 inh	rCAG RNA binder
Nc1cccc2c1C(=O)N(C(=O)/C=C/c1cccc(Br)c1)C2=O	nt	nt	nt	0.2	-10.5	11.6
Cc1ccc(NCC(O)C(O)C(O)CO)c(N=Nc2ccccc2)c1C (centres undefined)	98.8*	6.3	4.4	0.0	10.0	1.7
O=C(C1CCCN(S(=O)(=O)c2ccc([N+](=O)[O-])cc2)C1)N1CCN(Cc2ccccc2)CC1 (centres undefined)	nt	nt	nt	nt	nt	0.2
Cc1cc(C)c(C)c(C(=O)CSc2nnc(C)c(=O)[nH]2)c1C	nt	nt	nt	nt	88.6*	nt
CC1=C(C(=O)NC2CC(C)(C)Cc3c2cnn3-c2cccc(F)c2)OCCO1 (centres undefined)	96.7*	-2.5	-2.2	0.2	1.2	-5.8
Cn1c(N)c(C(=O)CCl)c(=O)n(Cc2ccccc2)c1=O	99.1*	-5.6	-4.6	0.4	-1.2	12.8
O=C(/C=C1\SC(=O)NC1=O)Nc1ccc(F)cc1	97.4*	-8.5	1.2	0.0	20.4	2.4
Nn1cc(-c2ccccc2)nc1SCC(=O)Nc1cccc(S(N)(=O)=O)c1	98.7*	-8.8	-3.3	-0.2	-2.8	6.9
CN(C)c1ccc(C(=S)N2CCCCCC2)cc1	98.3*	-6.8	-1.5	0.3	39.7	-0.3
CCOc1ccc(/C=N/NC(=O)C(C)N(c2ccc(OC)cc2)S(C)(=O)=O)cc1 (centres undefined)	-7.8	-1.5	-3.1	-0.2	20.6	-1.6
Cc1ccc(NC(=O)Cn2nnc(-c3ccncc3)n2)cc1C	nt	nt	nt	nt	nt	1.1
Cc1ccc(Nc2cc(C)nc(-c3ccccc3O)n2)cc1	0.6	-4.2	-2.2	0.2	-2.0	20.8
COc1cc(CNc2ccc(N3CCN(C(C)=O)CC3)cc2)ccc1OCc1ccccc1	99.2*	-1.2	-2.7	-0.1	24.1	-0.5
COC(=O)C1=C(C)N(Cc2ccccc2C(F)(F)F)C(=NCc2ccccc2C(F)(F)F)NC1c1ccc(F)cc1 (centres undefined)	nt	nt	nt	nt	nt	2.3
COC(=O)c1cc(-c2cccc3ccccc23)c(=O)n2c1CCC2	nt	nt	nt	nt	nt	1.2
COc1ccc(CCNC(=O)CS(=O)Cc2nc(-c3ccc(C)cc3)oc2C)cc1OC (centres undefined)	99.0*	-4.5	-3.0	0.5	27.9	-2.7
C=CCn1sc(=N)c(C#N)c1N	98.7*	0.3	0.0	-0.1	2.9	1.1
COc1cc2c(CCNC(C)=O)c[nH]c2cc1O	80.2*	-2.2	2.2	-0.2	nt	2.0
O=C(Nc1ccccc1C(F)(F)F)OCCN1C(=O)CCC12CCC(c1ccccc1)CC2 (centres undefined)	nt	nt	nt	nt	nt	0.1
